The sample as a whole holds a higher share of hits than the screen did.
KDM5B inhibitor: KDM5B demethylase inhibition; Potency, µM (highest dose often 57.7 µM), actives largely listed as inhibitors; actives 2.6% (n = 220,000); KDM5B demethylase, FDH-coupled NADH fluorescence (FDH is formaldehyde dehydrogenase); active = well fitted inhibition curve with a large enough effect; note: nearly all actives have a fitted effect of over 70% in size
Target sequence (Q9UGL1 whole entry, looked up): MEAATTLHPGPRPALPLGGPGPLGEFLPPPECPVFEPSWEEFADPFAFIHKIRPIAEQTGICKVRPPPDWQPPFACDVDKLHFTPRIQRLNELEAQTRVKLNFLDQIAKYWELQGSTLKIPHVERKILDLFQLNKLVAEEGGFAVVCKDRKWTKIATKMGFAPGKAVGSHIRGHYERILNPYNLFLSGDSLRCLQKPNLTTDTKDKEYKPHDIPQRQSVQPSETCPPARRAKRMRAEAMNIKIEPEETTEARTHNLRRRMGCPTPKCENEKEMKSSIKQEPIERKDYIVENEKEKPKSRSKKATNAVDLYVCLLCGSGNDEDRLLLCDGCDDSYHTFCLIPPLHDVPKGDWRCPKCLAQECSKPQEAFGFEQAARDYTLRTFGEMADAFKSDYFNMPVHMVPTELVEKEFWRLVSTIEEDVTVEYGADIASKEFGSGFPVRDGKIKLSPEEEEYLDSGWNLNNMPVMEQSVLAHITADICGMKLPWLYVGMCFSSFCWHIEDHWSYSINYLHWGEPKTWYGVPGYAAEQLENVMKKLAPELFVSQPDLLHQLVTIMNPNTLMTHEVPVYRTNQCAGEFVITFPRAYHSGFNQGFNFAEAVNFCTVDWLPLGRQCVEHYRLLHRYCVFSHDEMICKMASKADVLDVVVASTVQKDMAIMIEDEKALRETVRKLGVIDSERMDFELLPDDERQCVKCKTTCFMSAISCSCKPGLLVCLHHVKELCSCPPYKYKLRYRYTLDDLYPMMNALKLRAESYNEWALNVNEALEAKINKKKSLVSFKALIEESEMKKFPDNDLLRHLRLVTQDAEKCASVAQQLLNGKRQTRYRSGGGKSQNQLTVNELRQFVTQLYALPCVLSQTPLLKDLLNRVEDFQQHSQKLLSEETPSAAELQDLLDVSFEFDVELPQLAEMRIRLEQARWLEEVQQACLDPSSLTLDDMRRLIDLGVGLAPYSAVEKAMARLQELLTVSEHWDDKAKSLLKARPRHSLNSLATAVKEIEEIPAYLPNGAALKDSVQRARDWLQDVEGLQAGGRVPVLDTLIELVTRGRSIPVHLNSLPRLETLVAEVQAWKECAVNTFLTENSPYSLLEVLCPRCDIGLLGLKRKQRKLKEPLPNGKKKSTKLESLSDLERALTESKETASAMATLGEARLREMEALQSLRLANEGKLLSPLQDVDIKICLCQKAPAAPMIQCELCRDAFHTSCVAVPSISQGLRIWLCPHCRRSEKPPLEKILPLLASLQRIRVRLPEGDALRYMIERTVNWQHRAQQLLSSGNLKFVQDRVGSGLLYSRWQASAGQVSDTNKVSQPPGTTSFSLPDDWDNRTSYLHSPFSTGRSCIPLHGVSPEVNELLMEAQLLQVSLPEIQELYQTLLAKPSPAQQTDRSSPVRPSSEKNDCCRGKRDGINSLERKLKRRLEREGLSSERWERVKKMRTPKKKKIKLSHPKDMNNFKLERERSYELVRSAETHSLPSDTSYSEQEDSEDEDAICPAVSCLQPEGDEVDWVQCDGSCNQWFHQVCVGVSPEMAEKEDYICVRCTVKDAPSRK
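Coupled FDH/NAD⁺ fluorescence readout. KDM5BΔAP 200 nM final; compound titration, 10 min RT preincubation; substrate mix 12.5 µM H3K4me3, 25 µM 2-OG, 50 µM Fe(II), 100 µM ascorbate, 0.25 mM NAD⁺, 0.25 U/mL FDH; ΔRFU over 30 min.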
Of the large screens only hits and unclear results are named; the others gave an inactive call.

COc1ccc(-c2noc(-c3nc(Cc4cccc(F)c4)no3)n2)cc1	KDM5B inhibitor 28µM
COc1ccc(OCCN2CCN(C(=O)c3ccc(OC)c(OC)c3)CC2)cc1	none
O=C(CN1CCN(c2nc(-c3ccccn3)nc3scc(-c4ccccc4)c23)CC1)N1CCCC1	none
COc1ccc(Nc2cc(C)nc(N3CCN(C(=O)Nc4ccc(F)cc4)CC3)n2)cc1	none
CC(C)(C)CC(C)(C)c1ccc(O)c(Sc2cc(C(C)(C)CC(C)(C)C)ccc2O)c1	none
CCOc1ccc(C(=O)N2CCC3(CC2)N=C(c2ccc(Cl)cc2)NO3)cc1	KDM5B inhibitor 28µM
O=C(NCc1ccc(F)cc1Cl)c1noc(-c2ccc3c(c2)OCO3)n1	KDM5B inhibitor 32µM
N#Cc1cccc(-c2cn3c(n2)N(C(=O)Cc2cccs2)CCC3)c1	KDM5B inhibitor 25.1µM
C[S+](=O)([O-])NCCn1ccc2cc(OC3CCN(C(=O)C4CCCC4)CC3)cnc21	KDM5B inhibitor 35.5µM
Cc1ccccc1-c1nc(S(=O)(=O)c2ccc3c(c2)OCCO3)c(NCCN2CCOCC2)o1	none
Cc1ccc(Nc2c(-c3cccnc3)nc3ccc(Br)cn23)cc1	none
Cc1cc(NC(=O)Cn2ccn3nc4c(c3c2=O)CCCC4)no1	KDM5B inhibitor 25µM
O=C(NC1CCCCCC1)C1CCCN(C(=O)Cc2c[nH]c3ccccc23)C1 (stereo not given)	none
CN(C)S(=O)(=O)c1ccc2oc(SCC(=O)N3CCCC3=O)nc2c1	none
COC(=O)C1CCCCN1S(=O)(=O)c1c(F)cccc1F (stereo not given)	none
CN(C)c1cc(=O)c2ccnc(-c3ccccc3Oc3ccccc3)c2o1	KDM5B inhibitor 35.5µM
COc1ccc(NC(C)=O)cc1NC(=O)c1cnc2ccccc2n1	none
Cn1c(=O)c2c(-c3ccccc3)n3c(c2n(C)c1=O)C(c1cccc(Cl)c1)OCC3(C)C (stereo not given)	none
COc1cc(F)ccc1-c1cn(C)c(=O)n2cc(COc3ccc(C(=O)O)cc3)nc12	none
CC1CCN(CCCNC(=O)c2ccccc2C(F)(F)F)CC1	none
CCC1CCCCN1CCCNC(=O)CCc1cc2cc(OC)ccc2[nH]c1=O (stereo not given)	KDM5B inhibitor 32µM
Cc1ccc(N2CCN(C(=O)CCc3ccnc(N4CCOCC4)c3)CC2)cc1	none
COc1cccc(C2CCCN2Cc2cc(=O)oc3cc(OC)ccc23)c1 (stereo not given)	none
Cc1cn2nc(C(=O)Nc3ccccc3C)cc2c(N(C)Cc2ccccc2)n1	none
CCOC(=O)C1CCN([C@H]2CS(=O)(=O)C[C@@H]2S(=O)(=O)c2ccc(F)c(C)c2)CC1	none
COc1cccc(CNC(=O)c2c[nH]c3ncccc23)c1	none
Cc1noc(C)c1CCC(=O)NC1CCCc2c1[nH]c1ccccc21 (stereo not given)	KDM5B inhibitor 28µM
COCC1CCN(c2ncc(C(C)(C)C(=O)O)c(N3CCOCC3)n2)CC1	none
CC(C)Nc1nnc(SCc2nc(-c3ccccc3Cl)no2)s1	none
O=C(NCc1nnc2ccc(-c3ccccc3)nn12)c1ccoc1	KDM5B inhibitor 31.6µM
O=C(Cn1c(=O)cc(C(=O)N2CCCC2)c2ccccc21)Nc1ccccc1F	none
O=c1[nH]c(-c2ccc(F)cc2)nc2c1CCN(S(=O)(=O)c1cccs1)C2	KDM5B inhibitor 31.6µM
Cc1[nH]c2ccc(C(=O)N3CCC4(CCCN(C)C4=O)C3)cc2c1C (stereo not given)	none
O=C(O)c1ccc(C(F)(F)F)nc1	none
Brc1cccc(CNCc2ccc(Cn3cncn3)cc2)c1	none
CN1CCC(Cn2ccc3c(N4CCOCC4)nc(-c4ccc5cn[nH]c5c4)cc32)CC1	KDM5B inhibitor 35.5µM
Cc1nc(-c2cccc(NC(=O)c3ccc4[nH]c(C)c(C)c4c3)c2)cs1	none
CCCCc1ccc(NC(=S)NN2CCN(C)CC2)cc1	none
CN(Cc1ccccc1C#N)Cc1ccccc1N1CCCCC1	none
CN(C)Cc1cccc(-c2cc3c(ccn3Cc3cccnc3)c(C3=CCOCC3)n2)c1	KDM5B inhibitor 40µM
CCn1cc(-c2ccc(Cl)cc2)cc1C(=O)NCCN1CCOCC1	none
O=C(NCc1ccccc1Cl)C1CCCN(c2ncnc3nc[nH]c23)C1 (stereo not given)	none
Fc1ccc2nc([C@H]3CCN(Cc4ccc(F)c(F)c4)C3)[nH]c2c1	none
CC(=O)c1ccc(NC(=O)c2cc3ncccn3n2)cc1	none
COc1cc(-c2ccnc3nc(Cc4cc(F)cc(F)c4)nn23)cc(OC)c1OC	KDM5B inhibitor 16µM
O=C(CCc1nc(-c2ccccn2)no1)NCc1ccc(-n2cncn2)nc1	none
COc1cc(CC(=O)OCc2ccccc2Br)cc(OC)c1OC	none
COC(=O)c1ccc(CNC(=O)NCc2coc(-c3cccs3)n2)cc1	none
COc1ccc(/C=C/c2cc(C(=O)O)c3ccccc3n2)cc1OC	none
C=C(Cl)CN1CCC(C(=O)NCCc2ccccc2F)CC1	none
COC1CCCN(c2cc(-c3cccc(C(F)(F)F)c3)nc3c(C)noc23)C1 (stereo not given)	none
C=CCNC(=O)c1ccn2nccc2c1	none
O=C(c1cn[nH]c1-c1ccc(Cl)cc1)N1CCCCC1	none
CCC(C(=O)Nc1ccc(OC)c(Cl)c1)n1nc(-c2cc(C)ccc2C)ccc1=O (stereo not given)	none
COc1cc(F)ccc1C(C(=O)O)N1CCC(Oc2cccc(F)c2)CC1 (stereo not given)	none
CNC(=O)[C@@H](Cc1ccccc1)N1CCC[C@H]1C(=O)NCCOC	none
CCc1c(-c2ccc(C)cc2)nc2ccccc2c1C(=O)O	none
O=C1CN(C(=O)[C@H]2CN(Cc3ccccc3)C[C@H]2C(=O)O)CCN1	none
CN(C(=O)c1cnc2n[nH]c(-c3ccccc3)c2n1)c1ccccc1	none
N#Cc1ccccc1COC(=O)c1ccccc1C(=O)c1ccccc1	none
CC(C)(C)CC(=O)Nc1nc2c(s1)C[C@@H]1[C@](C)(CO)[C@H](O)CC[C@@]1(C)[C@@H]2CC(=O)NCc1ccco1	none
Fc1ccc(-c2cn3c4ccccc4n(CCN4CCOCC4)c3n2)cc1	none
Cc1ccc(-c2nn(-c3cccc(F)c3)cc2CN(C)CCO)o1	KDM5B inhibitor 25µM
O=C(Nc1cccc(Cl)c1)N1CCN(c2ccc(Cl)c(Cl)c2)CC1	none
O=C(NC(Cc1ccccc1)C(=O)N1CCN(c2ncccn2)CC1)c1cccs1 (stereo not given)	none
Cc1ccc2nc(C)cc(C(=O)N3CCC(c4cc(CC(=O)O)[nH]n4)CC3)c2c1	none
O=C(c1cn2c(n1)CN([S+](=O)([O-])c1cccc(C(F)(F)F)c1)CC2)N1CCOCC1	none
CC(C)c1ccc(NC(=O)CCn2cnc3c2c(=O)n(C)c(=O)n3C)cc1	none
COc1ccc(CNC(=O)c2nc(-c3ccc4cc[nH]c4c3)no2)cc1	none
Cn1cc(-c2cnc(Nc3cccnc3)c3c2CCO3)cn1	none
O=C(CCC[C@H]1NC[C@@H]2CC1CN(Cc1ccccc1)C2)NCCCN1CCOCC1	none
CN(C)C(=O)c1ccc2nccn2c1	KDM5B inhibitor 126µM
COc1ccc(NC(=O)c2cccc(-c3ccc(S(=O)(=O)N4CCCC4)cc3)c2)cc1OC	none
O=C(NCC1Cn2cccc2C(=O)N1Cc1ccccc1)C1CC1 (stereo not given)	none
O=CC(Cl)=C(Sc1ccc(Cl)cc1)Sc1ccc(Cl)cc1	none
O=C1c2cc(N3CCOCC3)nc(-c3cccc(CO)c3)c2CN1c1ccccc1	KDM5B inhibitor 35.5µM
Cc1ccc(S(=O)(=O)Nc2ccc(C)n(CC(=O)Nc3ccccc3)c2=O)cc1	none
COc1ccccc1-c1nnc([C@H]2CCN(C(=O)c3ccccc3)C2)o1	none
O=C(c1cccnc1)N(Cc1ccccc1)Cc1cc2ccccc2[nH]c1=O	none
O=C(N[C@H](c1ccccn1)C1CC(O)C1)c1cnc2ccccn2c1=O (stereo not given in full)	KDM5B inhibitor 25.1µM
O=C(NCc1cccc(F)c1)c1ccc(CN2C(=O)CSc3ncccc32)cc1	none
CCOC(=O)c1c(SCC(=O)Nc2ccc(F)cc2F)nc(=O)[nH]c1C	none
COc1ccc(OC)c(N2C(=O)CCC2(C)C(=O)NC2CCCC2)c1 (stereo not given)	none
Cc1ccc(-c2cc(C(=O)NC3CCCCC3)c3ccccc3n2)cc1	none
O=C(Nc1ccc(Cl)nc1)c1ccc2ccnn2c1	KDM5B inhibitor 32µM
Cc1ccc(-c2nc(C(=O)NCCc3ccccc3)no2)cc1	none

Screens as filed in PubChem BioAssay.
